# Test results as given in the supplement of paper PMC4683952.
# Where a name gives a salt, the structure may show the parent alone. The whole screen tested about 1,200 compounds, of which about 50 (4%) showed activity. Cut-off read from the data, not from the text of the source: all actives reach 1.3 or more but so do some inactives. What follows is part of a selection rich in actives, with near analogues and random picks from the rest.
# Tested on: Lgr5 (MarsCy1-Lgr5-EGFP, U2OS)
# Assay: cell-surface Lgr5 expression (SCi1 fluorescence, background-subtracted) relative to WT DMSO (fold of DMSO control); higher = more Lgr5 at the plasma membrane, active = hit call of the paper
# Settings: U2OS MarsCy1-Lgr5-EGFP stable; treatment time: overnight; 16 µM; library: Johns Hopkins Clinical Compound Library
row,Compound,cell-surface Lgr5 expression
1,COc1cc(C2c3cc4c(cc3C(O)C(CO)C2C(=O)O)OCO4)cc(OC)c1OC.COc1cc(C2c3cc4c(cc3C(O)C(CO)C2C(=O)O)OCO4)cc(OC)c1OC.COc1cc(C2c3cc4c(cc3C(O)C3COC(=O)C23)OCO4)cc(OC)c1OC.COc1cc(C2c3cc4c(cc3C(O)C3COC(=O)C23)OCO4)cc(OC)c1OC (stereo unspecified) [Podophyllum resin],1.55 (active)
2,CC(N)C(O)c1ccccc1 (stereo unspecified) [Norephedrine Hydrochloride (Phenylpropanolamine)],1.19 (inactive)
3,C=C[C@H]1CN2CC[C@H]1C[C@@H]2[C@@H](O)c1ccnc2ccccc12 [Cinchonine sulfate],1.25 (inactive)
4,CCN(CC)C(=O)N[C@H]1C=C2c3cccc4[nH]cc(c34)C[C@H]2N(C)C1 [Lisuride],1.1 (inactive)
5,[S]=[Sb][S][Sb]=[S] [Antimony (III) sulfide],1.26 (inactive)
6,NC(=O)CN1CC(O)CC1=O (stereo unspecified) [Oxiracetam],1.36 (active)
7,COc1ccc(O)c(C(C)(C)C)c1.COc1ccc(O)cc1C(C)(C)C [Butylated hydroxyanisole],1.15 (inactive)
8,C=CCN1C[C@H](C(=O)N(CCCN(C)C)C(=O)NCC)C[C@@H]2c3cccc4[nH]cc(c34)C[C@H]21 [Cabergoline],0.958 (inactive)
9,ClC1=C(Cl)C2(Cl)C(CBr)CC1(Cl)C2(Cl)Cl (stereo unspecified) [Bromocyclen],1.24 (inactive)
10,C[C@]12Cc3c[nH]nc3C[C@@H]1CC[C@@H]1[C@@H]2CC[C@@]2(C)[C@H]1CC[C@]2(C)O [Stanozolol],1.03 (inactive)
11,C=C1C[C@@H]2[C@H](CC[C@]3(C)C(=O)CC[C@@H]23)[C@@]2(C)C=CC(=O)C=C12 [Exemestane],1.48 (inactive)
12,"C[C@]12CCC(=O)C(O)=C1CC[C@@H]1[C@@H]2CC[C@]2(C)C(=O)CC[C@@H]12 [Formestane (4-Androsten-4-ol-3,17-dione)]",1.18 (inactive)
13,"C[C@]12CC[C@H](O)CC1=CC[C@@H]1[C@@H]2CC[C@]2(C)C(=O)CC[C@@H]12 [Prasterone (DHEA, dehydroepiandrosterone)]",1.33 (active)
14,C[C@]12CC[C@H](O)CC1=CC[C@@H]1[C@@H]2CC[C@]2(C)C(=O)CC[C@@H]12 [Prasterone (dehydroisoandrosterone)],1.09 (inactive)
15,C=CCN=C=S [Allyl isothiocyanate],0.99 (inactive)
16,N[C@@H](Cc1ccc(N(CCCl)CCCl)cc1)C(=O)O [Melphalan],1.14 (inactive)
17,CC(C)(C)NCC(O)c1ccccc1Cl (stereo unspecified) [Tulobuterol],1.42 (active)
18,CN(C)C(=O)Oc1cc(OC(=O)N(C)C)cc(C(O)CNC(C)(C)C)c1 (stereo unspecified) [Bambuterol],1.21 (inactive)
19,C1CN1c1nc(N2CC2)nc(N2CC2)n1 [Triethylenemelamine],1.39 (inactive)
20,[O-][n+]1ccccc1[S-].[O-][n+]1ccccc1[S-].[Zn+2] [Pyrithione zinc (1-Hydroxypyridine-2-Thione Zinc Salt)],0.923 (inactive)
21,CN1C[C@H](C(=O)N[C@]2(C)O[C@@]3(O)[C@@H]4CCCN4C(=O)[C@H](Cc4ccccc4)N3C2=O)C[C@@H]2c3cccc4[nH]cc(c34)C[C@H]21 [Dihydroergotamine methanesulfonate],0.612 (inactive)
